About 6,500 (11%) of roughly 59,000 compounds were called active. Not shown: some 15% with an inconclusive outcome. No stated cut-off is given here; in the data, active means max dye-equivalent concentration above about 10 nM; inconclusive means mostly about 1.1 nM to 9.6 nM; inactive means weaker than that. This excerpt belongs to a sample that is enriched for actives.

This experiment in a line: qHTS Assay for Spectroscopic Profiling in A350 Spectral Region. Conditions: Compound autofluorescence, 340/450 nm, Alexa 350 dye-equivalents; hits give high values. The text has this: NIH Molecular Libraries Screening Centers Network [MLSCN]
NIH Chemical Genomics Center [NCGC]
Occasionally, the artifactual effect may originate from the compounds own spectral or other biophysical properties which generally tend to track its assay concentration. Pre-screening/profiling the library with respect to the compounds spectral properties should help one exclude false positives early on. While the most informative fluorescent profiling data set is obtained by performing a full excitation and emission scan of each well by using a monochromator-based plate reader, such an approach is practical only on a very limited scale as scanning each well requires long time. An alternative approach, applied here, is to perform plate reader scans using selected excitation and emission wavelength pairs to generate a multidimensional relational database that correlates compound concentration and the respective relative fluorescence intensity at a given wavelength set. A standard curve of Alexa 350 (A 350) present on each plate as six-point concentration series, was used to compute a normalized fluorescence response, termed dye-equivalent concentration, for each compound at each concentration.
NCGC Assay Protocol Summary:
100 mM Tris buffer, pH 8.0
The wells in columns 1 through 4 of a Kalypsys polypropylene 1536-well compound plate were filled with standard solutions of fluorophore corresponding to the spectral region of interest. Solutions of A 350 were placed in the following wells: I1, J1: 3 mM, I2, J2: 300 uM, I3, J3: 30 uM, I4, J4: zero (DMSO), K1, L1: 3 uM, K2, L2: […], K3, L3: 300 nM, K4, L4: zero (DMSO).
Six uL of buffer were dispensed to 1536-well Greiner black plates. Compounds and dye standards (23 nL) were transferred via Kalypsys PinTool. The plates were incubated for 15 min at room temperature, and then read on ViewLux (Perkin-Elmer) High-throughput CCD imager using 340 nm and 450 nm excitation and emission filter set.
Keywords: NIH Roadmap, MLSCN, MLI, MLSMR, qHTS, NCGC, A350, A-350, Fluorescent Profiling.
Regarding `COc1ccc2c(c1)C(C)=CC(C)(C)N2C(=O)CNCc1ccc2c(c1)OCO2`, the max dye-equivalent concentration result was “inactive”. Take `CCCc1cc(=O)n2[nH]c(SCc3ccccc3)nc2n1`: the max dye-equivalent concentration entry was “inactive”. As for `C#CCN1C(=O)C(O)(CC(=O)c2cc(OC)ccc2OC)c2ccccc21` (stereo not given), the figure is 14 nM (active); as for `O=C(Nc1c[nH]c(=O)[nH]c1=O)Oc1ccccc1`, “inactive”; as for `COc1ccccc1-c1nc(NCc2cccs2)c2ccccc2n1`, “inactive”. As for `O=C(c1cccs1)N1CCC(c2nc3ccccc3s2)CC1`, the entry is “inactive”; as for `COc1cc(C2C(C#N)=C(N)Oc3n[nH]c(-c4ccccn4)c32)cc(OC)c1OC` (stereo not given), “inactive”. As for `O=C(NCc1ccco1)c1nc2ncccn2n1`, the entry is “inactive”.

Regarding `CN1CCN(S(=O)(=O)c2ccc(NC(=O)C3CCCO3)cc2)CC1` (stereo not given), the max dye-equivalent concentration result was “inactive”.

Regarding `COc1ccc(CC(=O)Nc2c3c(nn2-c2cccc(Cl)c2)CS(=O)C3)cc1` (stereo not given), the max dye-equivalent concentration entry was “inactive”. As for `CCc1cc2c(=O)c(-c3ccon3)c(N)oc2cc1OC`, the entry is “inactive”. As for `Fc1ccc(Cn2nnnc2C(c2cccs2)N2CCCCCC2)cc1` (stereo not given), the entry is “inactive”; as for `N#Cc1cccc(-c2nc3cnc(N4CCNCC4)nc3n(C3CC3)c2=O)c1`, 350 nM (active). In the case of `O=C(COc1ccc2oc3c(c2c1)CCCC3)Nc1ccccn1`, the max dye-equivalent concentration result was “inactive”. Then `c1ccc(-c2nnc3n2NC(c2ccc4c(c2)OCO4)S3)cc1` (stereo not given), with “inactive”. Then `CCc1ccc(NC(=O)CSc2nc3ccccc3c(=O)n2CCN2CCOCC2)cc1`, with “inactive”; and `CCC(=O)NC(=Nc1nc2ccccc2s1)NC(=O)CC`, with 190 nM (active).

As for `O=C(Cc1cccs1)N1CCCC(c2nc(-c3ccc(S(=O)(=O)N4CCCC4)cc3)no2)C1` (stereo not given), the max dye-equivalent concentration result was “inactive”. Then `O=C(NC1CC2CCCC(C1)N2C(=O)N1CCCCC1)C1CCCCC1` (stereo not given), with “inactive”; and `CCCCCCn1c(CN2CCCC(C)C2)nc2c1c(=O)n(C)c(=O)n2C` (stereo not given), with “inactive”. Then `Cc1ccc(C(C(=O)NC2CCCC2)N(Cc2ccco2)C(=O)CCC(=O)Nc2ccccn2)cc1` (stereo not given), with “inactive”. As for `COc1ccccc1N(C(=O)Cn1nnc2ccccc21)C(C(=O)NCc1ccco1)c1ccc(C)o1` (stereo not given), the entry is “inactive”. As for `Cc1c(C)c2c(c(C)c1O)CC[C@@](C)(CN1CCN(c3cc(N4CCCC4)nc(N4CCCC4)n3)CC1)O2`, the max dye-equivalent concentration was 11 nM (active). As for `Cc1cc2c(cc1C)NC(c1ccccn1)C1=C(CC(C)(C)CC1=O)N2` (stereo not given), the entry is “inactive”; as for `COC(=O)c1cc(S(=O)(=O)NC2CCN(Cc3ccccc3)CC2)cn1C`, “inactive”. As for `Cn1nc(-c2ccc(N3CCOCC3)c(NC(=O)c3ccccc3)c2)c2ccccc2c1=O`, the entry is “inactive”; as for `CC(=NCc1ccc2c(c1)OCO2)C1=C(O)c2ccccc2C1=O`, “inactive”; as for `COc1ccc2[nH]c(=O)c(-c3noc(-c4ccc(F)cc4)n3)cc2c1`, 14 nM (active). Then `CNC(=O)c1ccc2nc(NC(C)=O)sc2c1`, with “inactive”; and `c1ccc(CSc2nnc(-c3ccco3)n2Cc2ccccc2)cc1`, with “inactive”; and `O=C(O)c1ccc(C(=O)c2ccccc2C(=O)O)cc1C(=O)O`, with “inactive”. Regarding `Cc1ccccc1NC(=O)CNc1ccccc1N1CCCCC1`, the max dye-equivalent concentration entry is “inactive”.

For the compound `O=C(NCc1ccccn1)c1cnc2sccn2c1=O`, the max dye-equivalent concentration entry was “inactive”. Regarding `O=C1c2cccnc2C(Nc2ccc(S(=O)(=O)N3CCCCCC3)cc2)N1Cc1ccccc1` (stereo not given), the max dye-equivalent concentration entry was “inactive”. For the compound `CS(=O)(=O)N1CCC2(CC1)CN(Cc1ccccc1)C2`, the max dye-equivalent concentration result was “inactive”.

Consider `Cc1ccc(S(=O)(=O)N2CCN(Cc3cccc(C)c3O)CC2)cc1`, for which the max dye-equivalent concentration result is “inactive”. For `COc1ccc(S(=O)(=O)NC(CC(=O)NCc2ccccc2OC)c2ccco2)cc1` (stereo not given), the max dye-equivalent concentration entry was “inactive”. For `COc1ccc2nc(N3CCCC(O)C3)c(C#N)cc2c1` (stereo not given), the max dye-equivalent concentration is 130 nM (active). As for `CCNc1nc(SCCOc2ccccc2)nc(N(C)C)n1`, the entry is “inactive”; as for `FC(F)(F)c1cc(-c2cccs2)nc(NCc2ccco2)n1`, 16 nM (active); as for `C=C(Br)Cn1c(CCCC)nc2ccccc21`, “inactive”.

In the case of `O=c1[nH]c(-c2ccccc2)c(-c2ccccc2)[nH]1`, the max dye-equivalent concentration was 14 nM (active). Take `Cc1nc(-c2ccc(NC(=O)c3cccs3)cc2)cs1`: the max dye-equivalent concentration was 280 nM (active). As for `O=C(O)[C@H](CCc1ccccn1)c1ccccc1`, the entry is “inactive”.

For the compound `CCC(=O)c1ccc(OCC(O)CN2CC(C)OC(C)C2)cc1` (stereo not given), the max dye-equivalent concentration entry is “inactive”.

For the compound `O=C(Nc1cccc(C(=O)N2CCCC2)c1)c1ccccc1`, the max dye-equivalent concentration entry was “inactive”.

`CCOc1nc(OCC)nc(-n2cc(-c3ccccc3)nn2)n1`: the max dye-equivalent concentration entry is “inactive”.

On to `CNC(=O)n1ccc(C(=O)N2CCCCC2)n1`, for which the max dye-equivalent concentration entry was “inactive”. As for `CSCCC(NC(N)=O)C(=O)N(C)CC(=O)Nc1ccc(C)cc1` (stereo not given), the entry is “inactive”.

`COCCNC(=O)C(c1ccc(C)o1)N(Cc1ccccc1)C(=O)Cn1nnc2ccccc21` (stereo not given): the max dye-equivalent concentration result is “inactive”. Then `CN(Cc1ccccc1)c1nc2c(c(=O)[nH]c(=O)n2C)n1CCSc1nc2ccccc2[nH]1`, with “inactive”; and `CCOC(=O)c1[nH]c2ccc(OC)cc2c1NC(=O)N1CCOCC1`, with 44 nM (active). Then `CCCCC(CCC(=O)Nc1ccc(C(=O)OCC)cc1)C(=O)O` (stereo not given), with “inactive”; and `CCOC(=O)C1C(=O)NC(N2CCN(c3ccccc3)CC2)=NC1c1ccco1` (stereo not given), with “inactive”; and `CCOC(=O)N1CCN(C(=O)c2ccc(S(=O)(=O)c3ccc(C)cc3)c(NC(C)=O)c2)CC1`, with “inactive”.

These data come from PubChem BioAssay AID590 (National Center for Advancing Translational Sciences (NCATS), 2007).
